Drawing on PubChem BioAssay (EPA / NIEHS), this text covers outcome and AC50 for 18 compounds.

The term AC50 denotes the concentration at which the activity in the assay is half-maximal.

A short description of test [1]: APR_HepG2_StressKinase_1hr: Apredica 1-hour HepG2 Assay for Stress Kinase (AID 2282906). The settings on record: HepG2 stress kinase (phospho-c-Jun) imaging, actives raise or lower the signal. The method, boiled down:
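HepG2 cells dosed 0.39-200 uM (0.5% DMSO) for 1 h, then formaldehyde-fixed. Stress kinase read by phospho-c-Jun immunofluorescence using high-content imaging; bidirectional fit vs DMSO.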

Test [2] can be described thus: APR_HepG2_NuclearSize_24hr: Apredica 24-hour HepG2 Assay for Nuclear Size (AID 2282907). The settings on record: high-content imaging, actives raise or lower the signal. The method, boiled down: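 HepG2, 24 hr dosing, 10-pt 0.39–200 uM, duplicates, 0.5% DMSO final; 3.7% formaldehyde fix, 0.5% Triton X-100; Hoechst 33342 nuclear stain; ArrayScan HCS, Cell Cycle analysis → nuclear size; bidirectional fit vs DMSO.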

The nature of test [3]: APR_HepG2_CellLoss_24hr: Apredica 24-hour HepG2 Assay for Cell Loss (AID 2282908).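 On AC50: fit in both directions so a hit may be cell loss or gain.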 The note with it: high-content imaging. The gist of the method:
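10-pt dose, 0.39–200 uM, n=2/plate; DMSO 0.5% v/v final as negative control. Fix 3.7% formaldehyde 30 min RT, permeabilize 0.5% Triton X-100, stain Hoechst 33342 2 ug/mL, image 20x. Nuclear count, bidirectional fit vs DMSO.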

Test [4] is described as follows: APR_HepG2_MicrotubuleCSK_24hr: Apredica 24-hour HepG2 Assay for Microtubule CSK Stabilty (AID 2282909). The settings on record: HepG2 microtubule cytoskeleton imaging, actives raise or lower the signal. The method, boiled down:
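Human liver HepG2, 24 h dosing, 0.39–200 uM ×10 conc, dup, 0.5% DMSO. 3.7% formaldehyde fix, 0.5% Triton perm, anti-alpha-tubulin (1:200)/Cy5 secondary + Hoechst. HCS imaging, 6 fields/well; gain/loss fit vs DMSO.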

Test [5] can be described thus: APR_HepG2_MitoticArrest_24hr: Apredica 24-hour HepG2 Assay for Mitotic Arrest (AID 2282910). The settings on record: high-content imaging, actives raise or lower the signal. The gist of the method:
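Compounds are dosed onto HepG2 cells across ten concentrations up to 200 uM for 24 hr. Cells are then fixed in 3.7% formaldehyde, permeabilised, and labelled for phospho-histone H3 and nuclei; images are scored by cell cycle analysis and fitted bidirectionally relative to DMSO.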

Test [6] in a line: APR_HepG2_MitoMembPot_24hr: Apredica 24-hour HepG2 Assay for Mitochondrial Membrane Potential (AID 2282911). The note with it: imaging, actives raise or lower the signal. The gist of the method:
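Human hepatoma HepG2 cultures received ten compound concentrations up to 200 uM for 24 hr. Membrane-potential dye signal, captured by automated fluorescence microscopy, was scored for gain or loss against DMSO controls.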

Test [7] in a line: APR_HepG2_MitoMass_24hr: Apredica 24-hour HepG2 Assay for Mitochondrial Mass (AID 2282912). The settings on record: high-content imaging, actives raise or lower the signal. The gist of the method: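 Mitochondrial mass is read as MitoTracker Red fluorescence intensity from automated imaging, with bidirectional curve fitting relative to DMSO. HepG2 cells received compound (0.39–200 uM, 0.5% DMSO final) for 24 hr and were dye-loaded (250 nM, 30 min) before formaldehyde fixation.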

Test [8] is described as follows: APR_HepG2_p53Act_24hr: Apredica 24-hour HepG2 Assay for p53 Activation (AID 2282913).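 Further: p53 protein immunofluorescence averaged per cell in HepG2 with Hoechst nuclei.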 The note with it: high-content imaging, actives raise or lower the signal. The method, boiled down:
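Automated fluorescence imaging quantifies p53 immunostaining in HepG2 cells after a 24 hr exposure (0.39–200 uM, duplicate, 0.5% DMSO). Nuclei are located by Hoechst 33342 staining.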

A short description of test [9]: APR_HepG2_CellCycleArrest_72hr: Apredica 72-hour HepG2 Assay for Cell Cycle Arrest (AID 2282914). The note with it: high-content imaging, actives raise or lower the signal. The method, boiled down:
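Cell cycle arrest in HepG2 was scored from nuclear DNA content after 72 hr compound treatment (0.39–200 uM). Activity, either gain or loss, was fitted against the DMSO baseline.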

Test [10] in a line: APR_HepG2_CellLoss_72hr: Apredica 72-hour HepG2 Assay for Cell Loss (AID 2282915). The settings on record: high-content imaging. The gist of the method:
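Cell number comes from Hoechst 33342-labelled nuclei, imaged at 20x after 3.7% formaldehyde fixation. Dosing was 0.39–200 uM, ten concentrations in duplicate, 0.5% DMSO final, for 72 h. Bidirectional fit relative to DMSO baseline.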

Activity calls are given as the source filed them. How the source made its calls: active means hit-call score of the fitted dose curve at least 0.9, where 1 is the maximum; inactive means score below 0.9.

On to `CC1=NNC(=O)N(/N=C/c2cccnc2)C1`, for which the result in [1], in test [2], in test [3], in test [4], in test [5] and in test [6] was inactive. For the same compound, the compound was called inactive in [7], in [8], in [9] and in test [10].

For `FC(F)C(F)(F)OCC(Cn1cncn1)c1ccc(Cl)cc1Cl` (centres undefined), the compound was classed as inactive in test [2], in test [5], in test [6], in test [7] and in test [8]. The AC50 in test [3] was 48.7 µM (active); in test [4], 103 µM (active); in test [9], 75.8 µM (active); in test [10] it was 99.9 µM (active).

As to `C[N+]1(C)CCCCC1`, the result in [2], in [3], in test [4], in [5], in [6] and in test [7] was inactive. In addition, the result in test [8], in [9] and in test [10] was inactive.

Regarding `CCOP(=O)(SC(C)CC)N1CCSC1=O` (centres undefined), the compound was called inactive in [2], in [3], in test [4], in test [5], in test [6] and in [7]. Further, the result in [9] and in [10] was inactive.

For `CSC1=N[C@@](C)(c2ccccc2)C(=O)N1Nc1ccccc1`, the outcome in test [2], in test [3], in test [5], in test [6], in [7] and in [8] was inactive. In [9], the compound was called inactive. The results for the AC50 in [4] and in [10] were 43.3 µM (active) and 12.2 µM (active), respectively.

As to `CCc1cccc(C)c1N(C(=O)CCl)C(C)COC` (centres undefined), the compound was called inactive in test [2], in [3], in test [4], in [5], in test [6] and in test [7]. The compound was classed as inactive in test [8] and in test [9]. In [10], the AC50 is 106 µM (active).

As for `CCOP(=S)(OCC)Oc1ccc([N+](=O)[O-])cc1`, the result in test [2], in test [3], in [4], in test [5], in [6] and in [7] was inactive. For the same compound, the result in [8], in [9] and in test [10] was inactive.

Turning to `C[Si](Cn1cncn1)(c1ccc(F)cc1)c1ccc(F)cc1`, the outcome in [2], in test [3], in test [4], in test [5], in test [6] and in test [7] was inactive. For the same compound, the outcome in test [8] and in [9] was inactive. For the same compound, in test [10], the AC50 was 57.8 µM (active).

`CCc1cccc(CC)c1N(COC)C(=O)CCl`: the outcome in test [2], in test [6], in test [7] and in [9] was inactive. Also, the AC50 is 92.5 µM (active) in test [3], 55.7 µM (active) in [4], 62.4 µM (active) in test [5] and 17.2 µM (active) in test [10].

For `Cc1nn(-c2cc(NS(C)(=O)=O)c(Cl)cc2Cl)c(=O)n1C(F)F`, the result in test [2], in [3], in test [4], in [5], in test [6] and in test [7] was inactive. Also, the compound was classed as inactive in test [8], in [9] and in test [10].

Regarding `Nc1c(Cl)cc([N+](=O)[O-])cc1Cl`, the result in [2], in test [3], in test [4], in test [5], in test [6] and in test [7] was inactive. The compound was classed as inactive in [9]. In addition, the half-maximal activity concentration (AC50) in [10] is 95.3 µM (active).

As for `CCc1cnc(C2=NC(C)(C(C)C)C(=O)N2)c(C(=O)O)c1` (centres undefined), the compound was classed as inactive in test [2], in test [3], in [4], in [5], in [6] and in test [7]. The compound was called inactive in [9] and in [10].

Turning to `COP(=O)(NC(C)=O)SC` (centres undefined), the result in [2], in test [3], in test [4], in test [5], in test [6] and in test [7] was inactive. The compound was classed as inactive in test [8], in test [9] and in [10].

Take `CN1COCN(Cc2cnc(Cl)s2)C1=N[N+](=O)[O-]`: the result in [2], in test [3], in test [4], in [5], in test [6] and in [7] was inactive. Also, the result in test [8], in [9] and in test [10] was inactive.

On to `CNc1cnn(-c2cccc(C(F)(F)F)c2)c(=O)c1Cl`, for which the result in test [2], in test [3], in test [4], in test [5], in test [6] and in test [7] was inactive. Further, the compound was classed as inactive in test [8], in [9] and in test [10].

Consider `CCCCOC(=O)[C@@H](C)Oc1ccc(Oc2ccc(C#N)cc2F)cc1`, for which the compound was called inactive in [2], in test [3], in [4], in test [5], in [6] and in test [7]. For the same compound, the result in [8] and in test [9] was inactive. Further, the AC50 in test [10] is 99.2 µM (active).

In the case of `CCOC(=O)COc1cc(-c2nn(C)c(OC(F)F)c2Cl)c(F)cc1Cl`, the outcome in test [2], in test [3], in test [4], in test [5], in [6] and in [7] was inactive. For the same compound, the result in test [8], in test [9] and in test [10] was inactive.

As for `Nc1nc(N)nc(NC2CC2)n1`, the result in [2], in [3], in test [4], in [5], in test [6] and in [7] was inactive. In addition, the outcome in test [8], in [9] and in test [10] was inactive.
